Data on 22 compounds can be found in PubChem BioAssay (NCATS).

Results filed as inconclusive are left out. The source made the active and inactive calls. Unless noted, calls follow the shape of the dose curve; as a rule, active = well fitted curve in the direction sought with a large enough effect; inconclusive = small, poorly fitted or top-dose-only effect, or another doubt; inactive = no such curve, though single readings can be large; an effect the other way counts as inactive or inconclusive.

Sequence of Nuclear receptor subfamily 1 group I member 3 (Homo sapiens) (Q14994 whole entry, looked up): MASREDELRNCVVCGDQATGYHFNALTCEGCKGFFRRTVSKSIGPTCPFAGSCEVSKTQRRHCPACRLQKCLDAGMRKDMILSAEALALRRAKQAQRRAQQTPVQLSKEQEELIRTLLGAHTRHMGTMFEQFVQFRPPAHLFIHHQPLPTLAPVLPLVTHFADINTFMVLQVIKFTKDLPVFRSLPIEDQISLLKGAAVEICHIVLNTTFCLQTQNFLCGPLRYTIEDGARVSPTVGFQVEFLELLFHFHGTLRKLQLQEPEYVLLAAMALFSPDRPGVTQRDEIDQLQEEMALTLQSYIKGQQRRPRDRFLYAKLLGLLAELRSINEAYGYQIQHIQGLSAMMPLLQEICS

One test deals with Phenylethanolamine N-methyltransferase (Homo sapiens) (UniProt P11086). Put plainly: Confirmatory Screen for Target Class Profiling of Small Molecule Inhibitors of Methyltransferases (AID 1745852). As to conditions: MTase-Glo luminescence, SAH detection, recombinant enzyme; measured here: PNMT max response; stronger effect = lower value.
Sequence of Phenylethanolamine N-methyltransferase (Homo sapiens) (P11086 whole entry, looked up): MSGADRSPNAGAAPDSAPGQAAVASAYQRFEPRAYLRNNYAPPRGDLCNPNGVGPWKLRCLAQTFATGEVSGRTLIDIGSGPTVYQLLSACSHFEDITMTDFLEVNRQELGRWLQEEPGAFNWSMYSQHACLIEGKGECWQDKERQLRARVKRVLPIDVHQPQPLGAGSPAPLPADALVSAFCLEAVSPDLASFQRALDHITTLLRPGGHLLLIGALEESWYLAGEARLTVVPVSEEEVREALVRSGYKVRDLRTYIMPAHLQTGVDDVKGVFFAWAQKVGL
For the compound `CC[C@H](C)C(=O)O[C@H]1CCC=C2C=C[C@H](C)[C@H](CC[C@@H]3C[C@@H](O)CC(=O)O3)[C@H]21`, the activity was -5.04%. The same measure, in the same setting: under `NC(=NCCCCCCN=C(N)/N=C(\N)Nc1ccc(Cl)cc1)/N=C(\N)Nc1ccc(Cl)cc1` stands -67.4%; under `CC(C)(C)CC(C)(C)c1ccc(OCCOCC[N+](C)(C)Cc2ccccc2)cc1`, -7.81%; under `CC(C)C[C@H]1C(=O)N2CCC[C@H]2[C@]2(O)O[C@](NC(=O)[C@@H]3C=C4c5cccc6[nH]c(Br)c(c56)C[C@H]4N(C)C3)(C(C)C)C(=O)N12`, 4.08%.

Test system in another test: not listed separately
Put plainly: NCATS anti-infectives library activity on HEK293 viability as a counter-qHTS vs the C. elegans viability qHTS (AID 1745854). Also: potency is read from the fitted curve at half-maximal effect. As to activity change, negative = cytotoxicity: % is scaled to controls: 0 for no effect and ±100 for the full control effect. The conditions noted are these: HEK293 viability counter-screen; series mostly up to 41.8 µM; activity change, negative = cytotoxicity: at the top concentration. The method in brief: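 CellTiter-Glo luminescence, read on a CCD imager, scored viability of HEK293 cells after 24 hr compound exposure at 37C. Library tested in several concentrations, 1:5 steps, up to 41.7 uM; digitonin served as control.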
In general terms: In qHTS, concentration-response curves come from the screen itself.
Turning to `COc1cccc2c1C(=O)c1c(O)c3c(c(O)c1C2=O)C[C@@](O)(C(C)=O)C[C@@H]3O[C@H]1C[C@H](N)[C@H](O)[C@H](C)O1`, the Potency was 5.62 µM (active). With `CCCCC1=NC2(CCCC2)C(=O)N1Cc1ccc(-c2ccccc2-c2nn[nH]n2)cc1`, the “activity change, negative = cytotoxicity” value was 4.75% (inactive).

On to `CC1(C)O[C@@H]2[C@@H](CO[C@@]3(COS(N)(=O)=O)OC(C)(C)O[C@@H]23)O1`, for which the “activity change, negative = cytotoxicity” value was -0.213% (inactive). Same read-out and setting: under `CCN(CC)C(=O)/C(C#N)=C/c1cc(O)c(O)c([N+](=O)[O-])c1` stands 8.55% (inactive); under `CCCCc1nc(Cl)c(CO)n1Cc1ccc(-c2ccccc2-c2nn[nH]n2)cc1`, -17% (inactive). Still for that read-out and setting: under `NCCCC[C@H](N[C@@H](CCc1ccccc1)C(=O)O)C(=O)N1CCC[C@H]1C(=O)O` stands -8.63% [at 8.35 µM] (inactive); under `CC(O)(P(=O)(O)O)P(=O)(O)O`, 0.883% [at 8.35 µM] (inactive); under `C=C1C(=C/C=C2\CCC[C@]3(C)[C@@H]([C@H](C)/C=C/[C@@H](O)C4CC4)CC[C@@H]23)C[C@@H](O)C[C@@H]1O`, -10.4% (inactive). The same measure, in the same setting: under `CC(C)(C)NC(=O)[C@@H]1CN(Cc2cccnc2)CCN1C[C@@H](O)C[C@@H](Cc1ccccc1)C(=O)N[C@H]1c2ccccc2C[C@H]1O` stands -7.11% (inactive); under `NCCC(O)(P(=O)(O)O)P(=O)(O)O`, 1.44% (inactive). Consider `CC[C@@H](CO)NCCN[C@@H](CC)CO`, for which the “activity change, negative = cytotoxicity” value is 2.75% (inactive). Still for that read-out and setting: as for `O=c1ccc2ccccc2o1`, the figure is 0.163% [at 83.3 µM] (inactive). `CCCCCCCCCCCCCCCCOP(=O)([O-])OCC[N+](C)(C)C`: the activity change, negative = cytotoxicity was -18.3% [at 8.35 µM] (inactive).

Test system in the next test: not listed separately
Put plainly: NCATS anti-infectives library activity on the primary C. elegans qHTS viability assay (AID 1745855; calls by dose curve; also: potency is read from the fitted curve at half-maximal effect). The conditions noted are these: C. elegans worm area imaging, day 7; series mostly up to 83.3 µM. The method in brief:
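Titration-based screen in worms: eggs hatched overnight in M9, L1 larvae fed TOP10 capsules in S medium with compound, incubated 21 °C for 7 days; fluorescent objects gated by size and intensity at days 0, 3 and 7.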
For `COc1cccc2c1C(=O)c1c(O)c3c(c(O)c1C2=O)C[C@@](O)(C(C)=O)C[C@@H]3O[C@H]1C[C@H](N)[C@H](O)[C@H](C)O1`, the Potency was 5.78 µM (active). The same measure, in the same setting: under `COc1cccc2c1C(=O)c1c(O)c3c(c(O)c1C2=O)C[C@@](O)(C(=O)CO)C[C@@H]3O[C@H]1C[C@H](N)[C@H](O)[C@H](C)O1` stands 23 µM (active).

On to `CC1(C)O[C@@H]2[C@@H](CO[C@@]3(COS(N)(=O)=O)OC(C)(C)O[C@@H]23)O1`, for which the “outcome” value is “inactive [at 41.8 µM]”. Turning to `NC(=NCCCCCCN=C(N)/N=C(\N)Nc1ccc(Cl)cc1)/N=C(\N)Nc1ccc(Cl)cc1`, the Potency was 11.5 µM (active).

Turning to `O=c1ccc2ccccc2o1`, the “outcome” value was “inactive”. On the same count and under the same terms, as for `CCCCCCCCCCCCCCCCOP(=O)([O-])OCC[N+](C)(C)C`, the entry is “inactive [at 8.33 µM]”.

Test system in a further test: not listed separately
As to the kind of experiment: Viability counterscreen for antagonist of constitutive androstane receptor (CAR) against the NCATS DSHEA and TCM libraries (AID 1794837).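 Also: compound exposure lasted 24 h before viability reading; 0% is about no effect.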 The conditions noted are these: CAR reporter cell line viability counterscreen, qHTS; series mostly up to 40 µM; viability change, negative = cytotoxic: at the top concentration. The text has this: Assay Development and Screening Technology Laboratory (ADST)
National Center for Advancing Translational Sciences (NCATS), Rockville, MD
National Institute of Health (NIH), Bethesda, Maryland
Dietary Supplements and Natural Products have minor oversight of their safety and efficacy. We assembled a collection of Dietary Supplements and Natural Products (DSNP) as well as Traditional Chinese Medicinal (TCM) Plant extracts, which were screened against an in vitro panel of assays, including a liver cytochrome p450 enzyme panel, CAR/PXR signaling pathways, and P-gp transporter assays, to assess their activity. This pipeline facilitated the interrogation of Natural Product-Drug Interaction (NaPDI) through prominent metabolizing pathways. In addition, we compared the activity profiles of the DSNP/TCM substances with those of an approved drug collection. Many of the approved drugs have well-annotated mechanisms of action (MOA) while the MOAs for most of the DSNP and TCM samples remain unknown. Based on the premise that compounds with similar activity profiles tend to share similar targets or MOA, we clustered the library activity profiles to identify overlap with the NCATS Pharmaceutical Collection to predict the MOAs of the DSNP/TCM substances. Overall, we highlight four significant bioactivity profiles (measured by p-values) as examples of this prediction.
To this end, we profiled both collections for potential CAR and/or PXR activity, employing a previously published 1536-well qHTS assay.
PROTOCOL TABLE (as described by Inglese J, Shamu CE and Guy RK. 2007)
SEQUENCE No. (e.g., 1, 2, 3, etc.); […] (e.g., Cells, Incubation, Reagent, etc.); VALUE; DESCRIPTION.
1; Cells; 4 uL; 1536-well white Greiner assay plate.
2; Incubation; 5 hours; 37C, 95% humidity, 5% CO2.
3; Compounds; 23 nL; Kalypsis pin tool (Wako USA) equipped with 1536-well pin head to transfer to the assay plates.
4; Reagent; 1 uL; 48 uM CITCO (final concentration).
5; Incubation; 24 hours; 37C, 5% CO2.
6; Detection Reagent 1; 1 uL; CellTiter-Fluor (Promega).
7; Incubation; 1 hour; 37C, 5% CO2.
8; Detector 1; Fluorescence intensity; ViewLux plate reader (excitation 405 nm, emission 540 nm).
9; Detection Reagent 2; 4 uL; ONE-Glo Luciferase reagent (Promega).
10; Incubation; 30 min; room temperature.
11; Detector 2; Luminescence intensity; ViewLux.
NOTES (numbers refer to Sequence numbers above)
1. 4 uL of HepG2-CYP2B6-hCAR cells at 6.25 x 10^5 cells/mL (2,500 cells/well) were dispensed using a Multidrop Combi dispenser in tissue culture-treated 1536-well white assay plates (Greiner Bio-One) in the same culture media, without geneticin and blasticidin included.
2. Plates were incubated for 5 hours at 37C, 95% humidity, and 5% CO2 to allow for cell attachment.
3. Compounds (final concentrations of most substances ranged from 15.6 nM to 31.9 uM), positive control (for antagonist mode: PK11195 with a final concentration range 2.8 nM to 92 uM), and toxicity control tetraoctyl ammonium bromide (final concentration of 92 uM) were transferred (23 nL) via pintool (Wako Automation).
4. After compound transfer, plates were dispensed with 1 uL of the known hCAR agonist 6-(4-Chlorophenyl)imidazo[2,1-b][1,3]thiazole-5-carbaldehyde O-(3,4-dichlorobenzyl)oxime (CITCO, final concentration of 48 uM) in the antagonist mode using a BioRAPTR FRDTM.
6. […]
8. Fluorescence intensity (Ex/Em = 405 nm/540 nm) is obtained using the ViewLux plate reader to determine cell viability. […]
10. Luminescence intensity is read using the ViewLux detector. […]
For orientation: Counterscreens check selectivity or assay interference.
With `C=CCc1ccc(O)c(OC)c1`, the “viability change, negative = cytotoxic” value was 0.106% (inactive).

For `O=c1ccc2ccccc2o1`, the “viability change, negative = cytotoxic” value is -9.03% (inactive). Same read-out and setting: under `Nc1nc2ncc(CNc3ccc(C(=O)N[C@@H](CCC(=O)O)C(=O)O)cc3)nc2c(=O)[nH]1` stands 1.7% (inactive). `Nc1ccc(C(=O)O)cc1`: the “viability change, negative = cytotoxic” value is 5.42% (inactive). On the same count and under the same terms, under `C/C=C/c1ccc(OC)cc1` stands 0.176% (inactive).

Test system in the next test: not listed separately
As to the kind of experiment: Viability counterscreen for agonist of constitutive androstane receptor (CAR) against the NCATS DSHEA and TCM libraries (AID 1794838).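 Also: cells exposed to compound for 24 h; 0% is about no effect.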 As to conditions: HepG2 cell viability counterscreen, CAR agonist assay, co-treated with 0.75 µM CAR antagonist; series mostly up to 40 µM; activity change, negative = cytotoxicity: at the top concentration. The method in brief:
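Cell viability, from CellTiter-Fluor fluorescence (405/540 nm), was scored after a 24 h, 37C exposure of HepG2 cells carrying CYP2B6 reporter and hCAR to test substances in presence of 0.75 uM PK11195.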
Take `C=CCc1ccc(O)c(OC)c1`: the “activity change, negative = cytotoxicity” value was -4.66% (inactive). On the same count and under the same terms, as for `O=c1ccc2ccccc2o1`, the figure is -5.98% (inactive); as for `Nc1nc2ncc(CNc3ccc(C(=O)N[C@@H](CCC(=O)O)C(=O)O)cc3)nc2c(=O)[nH]1`, 11% (inactive). The same measure, in the same setting: as for `Nc1ccc(C(=O)O)cc1`, the figure is 8.52% (inactive). The same measure, in the same setting: under `C/C=C/c1ccc(OC)cc1` stands -5.09% (inactive).

Another test addresses Nuclear receptor subfamily 1 group I member 3 (Homo sapiens) (UniProt Q14994). As to the kind of experiment: Primary qHTS for agonist of constitutive androstane receptor (CAR) against the NCATS DSHEA and TCM libraries (AID 1794839).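 Also: HepG2 cells expressing human CAR with a CYP2B6 reporter plus PK11195 antagonist; luciferase reporter luminescence read with ONE-Glo; 0% is about no effect.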 The conditions noted are these: CAR agonist reporter cells, qHTS luminescence, CAR antagonist co-added at 0.75 µM; series mostly up to 40 µM; activation: at the top concentration. The method in brief: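 Agonist mode in presence of hCAR antagonist PK11195 (0.75 µM final): test substances, 24 h, 37 °C, on HepG2-CYP2B6-hCAR cells. Same-well readouts: fluorescence viability, then ONE-Glo luminescence; CITCO as reference agonist.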
Consider `C=CCc1ccc(O)c(OC)c1`, for which the “activation” value was -19.6% (inactive). On to `O=c1ccc2ccccc2o1`, for which the “activation” value was -16.6% (inactive). Still for that read-out and setting: under `Nc1nc2ncc(CNc3ccc(C(=O)N[C@@H](CCC(=O)O)C(=O)O)cc3)nc2c(=O)[nH]1` stands -2.3% (inactive); under `Nc1ccc(C(=O)O)cc1`, 1.61% (inactive). Same read-out and setting: under `C/C=C/c1ccc(OC)cc1` stands -16.2% (inactive).
